Screens from PubChem.
In the library only some 2.7% were active in any assay of this set; here they are far more common.
PGC1a acetyl inh: lowers PGC1a acetylation signal in U2OS cells; AlphaScreen anti-acetyl-lysine; with virally co-expressed GCN5 acetyltransferase; inhibition, % at 15.6 µM; hit rate 0.17% among 350,000; AID 651687;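 active = every replicate shows inhibition of at least 40%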;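 note: 0% = neutral control wells and 100% = positive control wells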
HIV Env fusion: blocks HIV Env-driven cell-cell fusion. AID 651610. HeLa-JRFL Env/CEM21 cell fusion, luciferase. inhibition, % at 12.3 µM. hit rate 1.1% among 360,000;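 active = mean replicate inhibition score of at least 50 and every replicate individually at or above 50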;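 note: 0% = plate neutral controls and 100% = maraviroc near 300 nM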
GSIS activator: GLuc luminescence reporter in INS-1E cells, primary screen for activators of glucose-dependent secretion of insulin; INS-1E GLuc reporter insulin secretion, 2-3 h; activation, % at 16.6 µM; hit rate 0.61% among 370,000;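 active = lowest replicate activation of at least 40%, so every replicate reaches that level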;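 note: 0% = median of neutral control wells and 100% = median of IBMX positive control wells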
CFTR F508del cor: CFTR F508del correction in bronchial cells | activity (quench increase), % at 7.58 µM | hit rate 0.36% among 350,000 | CFBE cells, YFP halide quenching; stimulated with forskolin plus potentiator P3; % fluorescence drop versus neutral controls;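 active = mean added fluorescence quench of at least 8% versus neutral control, with both replicates also reaching 8%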;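 note: cells transiently co-express mutant CFTR-F508del with the halide-sensitive YFP; corrector assay measuring rescue of mutant channel to the surface after 24 h compound exposure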
PAX8 inh HTS: lowers PAX8-driven luciferase in RMG-I cells | RMG-I TPO-luciferase reporter, SteadyGlo, 24 h | inhibition, % at 12.6 µM | hit rate 1.2% among 360,000;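 active = mean replicate inhibition at least 60% with every replicate also reaching 60%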;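 note: luciferase light reporting Pax8 driven TPO promoter activity; plate controls were median of neutral control wells for no effect and mitoxantrone controls for full effect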
EWS-Fli inh: EWS/Fli transcriptional activity inhibition | A673 NR0B1-luciferase reporter, viability-normalised | inhibition, % at 12.6 µM | AID 651661 | hit rate 0.67% among 350,000;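 active = mean inhibition of at least 50% after viability correction, with every replicate also passing that limit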;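 note: firefly luciferase signal divided by Alamar Blue viability fluorescence both relative to DMSO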
Numbers without * were called inactive; ? = inconclusive; nt = not tested or not shown; ! = not active in a repeat; [ ] = another dose, or the depositor's remark.

SMILES	PGC1a acetyl inh	HIV Env fusion	GSIS activator	CFTR F508del cor	PAX8 inh HTS	EWS-Fli inh
COc1ccc(NS(=O)(=O)c2ccc(-c3cnc(C4CC4)o3)cc2)cc1OC	nt	-157	-32	4	57	?
COc1ccc(NC(=O)C2(C)Cc3c(-c4ccc5c(c4)OCO5)ccnc3O2)cc1OC (stereo unspecified)	2	32	-29	0	18	2
CCCN(C)C[C@H]1OCCCC[C@@H](C)Oc2ccc(NC(=O)c3ccccc3)cc2C(=O)N([C@H](C)CO)C[C@@H]1C	6	4[16.7 µM]	3	-3	-13	5
CCCCS(=O)(=O)/C=C\C=C/S(=O)(=O)CCCC	97*	nt	nt	nt	nt	nt
Cc1ccc2cc(C#N)c(SCC(=O)NNC(=O)Cc3ccccc3)nc2c1	18	-22	127*	nt	0	nt
CN(C)CCCNC(=O)C[C@H]1C=C[C@H](NC(=O)Cc2cccnc2)[C@H](CO)O1	5	-24[16.7 µM]	-3	1	-7	0
N#C/C(=C/c1ccc(Sc2nc3ccccc3[nH]2)o1)c1cccc(F)c1	6	87*	-13	nt	nt	nt
COc1ccc2c(C)nc(Nc3nc(-c4ccccc4)cc(=O)[nH]3)nc2c1	2	-29	4	-4	95*	33
C[C@@H]1CCCCO[C@@H](CN(C)S(=O)(=O)c2ccc(F)cc2)[C@@H](C)CN([C@H](C)CO)C(=O)c2cc(NC(=O)CCCN(C)C)ccc2O1	12	17[16.7 µM]	12	-3	-31	-3
CCOc1cc(-c2c(C)c(CC)nc(N)c2C#N)ccc1O	8	nt	nt	nt	nt	nt
Cc1ccc(S(=O)(=O)N2C[C@H](O)COC[C@@H]3O[C@H](CC(=O)NCc4ccc5c(c4)OCO5)CC[C@H]32)cc1	-16	-6[16.7 µM]	-14	1	6	1
COc1ccc(Cc2nnc(NC(=O)Cc3cccs3)s2)cc1OC	-6	20	153*	nt	16	nt
c1cnc2c(c1)ccc1cccnc12	-34	-37	-9	6	77*!	62*!
Nc1nc(NC2CCCCC2)nc(NCCO)c1[N+](=O)[O-]	-13	-76	4	-2	11	-11
CO[C@H]1CN(C)C(=O)c2cc(NC(=O)Nc3ccccc3)ccc2OC[C@H](C)N(C(C)=O)C[C@H]1C	-12	-4[16.7 µM]	-1	1	nt	1
CC(C)C(=O)Nc1ccccc1N1CCN(S(C)(=O)=O)CC1	nt	8	nt	nt	nt	nt
CO[C@H]1CN(C)C(=O)c2ccc(NC(C)=O)cc2OC[C@H](C)N(Cc2cncnc2)C[C@H]1C	1	-8[16.7 µM]	-1	-4	nt	-1
CN(C)S(=O)(=O)c1cccc(N=C2NN=C(c3ccccc3)CS2)c1	nt	16	-1	nt	73*	18
COc1cccc(OC)c1NC(=O)C1CCCN1C(=O)NCc1ccccc1 (stereo unspecified)	97*	-146	nt	nt	-1	nt
CCc1c(C(=O)Nc2ccc(C)c(C)c2)[nH]c(C)c1C(C)=O	1	-20	114*	0	-93	-85
O=C(Nc1cccc(F)c1)N[C@@H]1CC[C@H](CCNS(=O)(=O)c2cccc(Cl)c2)O[C@H]1CO	3	67*[16.7 µM]	-29	0	-14	15
Cc1cc(C)c2nc(Cl)c(CN(Cc3ccco3)C(=O)Nc3ccccc3C)cc2c1	8	nt	nt	11*	nt	56*
O=C(Cc1ccsc1)OCC(=O)c1ccccc1	2	-6	50	14*	17	-6
C[C@@H]1CN([C@@H](C)CO)C(=O)c2cc(NC(=O)Nc3ccc(C(F)(F)F)cc3)ccc2O[C@@H](C)CCCCO[C@H]1CN(C)C(=O)Cc1ccccc1	nt	11[16.7 µM]	-4	7	55	-4
COc1ccc(-c2ccc3c(c2)O[C@@H](CN(C)C(C)=O)[C@@H](C)CN([C@@H](C)CO)S3(=O)=O)cc1	6	3[16.7 µM]	25	-1	nt	-22
